Screening data: PubChem BioAssay, National Center for Advancing Translational Sciences (NCATS)
NPC1 prom act: qHTS Assay for NPC1 Promoter Activators; actives 2.4% (n = 320,000); Huh7 NPC1 promoter luciferase reporter, 24 h; Potency, µM (series often up to 9.22 µM), without a hit: top-dose activation, usual class: activators; note: % of control where 0% means no effect; nearly all actives have a fitted effect of over 60% in size
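Quantitative HTS used a cell-based reporter: Huh7 cells stably bearing the NPC1 promoter upstream of luciferase were treated with compounds for 24 h, and promoter activation was read as luminescence.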
Rab9 prom act: qHTS Assay for Rab9 Promoter Activators; Huh7 Rab9 promoter-luciferase reporter, luminescence, 24 h; Potency, µM (top dose mostly 9.22 µM), for inactives: at the highest dose activation, negative = inhibition, most hits filed as activators; actives 2.8% (n = 320,000); note: % of control where 0% means no effect; nearly all actives have a fitted effect of over 60% in size
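Cells were plated at 1500 per well in reduced-serum medium with 10% FBS and left 2 h. Compound in DMSO was then added for 24 h at 37 °C. Reporter signal was read by luminescence after 10 min with luciferase detection reagent.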
SMN2 splice enh: qHTS Assay for Enhancers of SMN2 Splice Variant Expression. HEK293 SMN2-luciferase splicing reporter, luminescence, 30-36 h. Potency, µM (titrated, usually from 46.1 µM), inactives show at the highest dose activity change, positive = activation, hits mostly activators. actives 2.8% (n = 210,000). AID 1458, 2008; note: % of control where 0% means no effect; nearly all actives have a fitted effect of over 55% in size
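HEK293 cells carry an SMN2 […]–luciferase reporter in which exon 7 inclusion puts luciferase in frame. Cells were plated 10-12 h before compound addition, then incubated 30-36 h at 37C. ONE-Glo luminescence was read; sodium butyrate at 4.5 mM final served as control.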
FLuc modulator: qHTS profiling assay for firefly luciferase inhibitor/activator using purifed enzyme and Km concentrations of substrates (counterscreen for miR-21 project) | Luciferin 4-monooxygenase (Photinus pyralis), P08659 | purified FLuc, Km substrates, luminescence inhibition | Potency, µM (titrated, usually from 57.5 µM), for the others: at the highest dose activity change, negative = inhibition, actives largely listed as inhibitors | actives 6.9% (n = 360,000);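 note: plate controls were vehicle for no effect and reference inhibitor for full effect; nearly all actives have a fitted effect of over 55% in size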
Target sequence (P08659 whole entry, looked up): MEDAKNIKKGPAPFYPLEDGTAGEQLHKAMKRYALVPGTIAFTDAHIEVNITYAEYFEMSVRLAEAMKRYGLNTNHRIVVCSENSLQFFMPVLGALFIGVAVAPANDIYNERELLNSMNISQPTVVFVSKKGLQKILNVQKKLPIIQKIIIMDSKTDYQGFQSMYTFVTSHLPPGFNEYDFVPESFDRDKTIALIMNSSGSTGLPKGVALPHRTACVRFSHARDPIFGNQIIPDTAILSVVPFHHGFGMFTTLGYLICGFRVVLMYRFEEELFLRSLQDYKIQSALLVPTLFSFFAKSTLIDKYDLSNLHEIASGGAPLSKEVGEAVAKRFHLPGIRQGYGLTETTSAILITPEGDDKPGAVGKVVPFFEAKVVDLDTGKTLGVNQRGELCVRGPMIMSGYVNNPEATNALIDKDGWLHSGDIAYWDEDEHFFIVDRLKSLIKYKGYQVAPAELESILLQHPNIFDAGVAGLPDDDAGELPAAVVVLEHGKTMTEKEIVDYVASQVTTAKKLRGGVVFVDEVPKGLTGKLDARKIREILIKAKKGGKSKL
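Purified P. pyralis luciferase (10nM final) with 10uM D-luciferin and 10uM ATP (Km levels) in 50mM Tris acetate pH 7.5, 10mM Mg acetate, 0.01% Tween-20, 0.05% BSA; qHTS 6-point titration, ~60 µM downward; luminescence read.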
ELG1 genotox: qHTS screen for small molecules that induce genotoxicity in human embryonic kidney (HEK293T) cells expressing luciferase-tagged ELG1 | HEK293T ELG1-luciferase reporter, luminescence, 16 h | Potency, µM (doses to about 46 µM), inactives show top-dose activity change, positive = activation, usual class: activators | actives 1.3% (n = 330,000); note: % of control where 0% means no effect; nearly all actives have a fitted effect of over 60% in size
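Reporter readout depends on ELG1 protein level, which increases with genetic stress. After 16 hr compound exposure at 37 °C, luciferase activity was quantified using ONE-Glo.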
p53 reactivator: qHTS assay for re-activators of p53 using a Luc reporter | H1299 p53-A138V BP100-luciferase reporter, luminescence, 24 h | Potency, µM (doses to about 92.2 µM), inactives show at the highest dose activity change, positive = activation, most hits filed as activators | actives 0.063% (n = 320,000) | AID 504706, 2011; note: % of control where 0% means no effect; nearly all actives have a fitted effect of over 45% in size
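p53-null H1299 cells stably carrying temperature-sensitive p53-A138V and a BP100-luciferase reporter were pinned with compounds (4-point, 1:5 series) and held 24 hrs at 37 deg C. Luminescence was read 10 min after detection reagent.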
* = called active by the depositor; ? = inconclusive; . = no result given; [ ] = dose if it differs, or a comment. Rows were chosen to be rich in hits. Some 7.4% of all compounds tested hit in one or more screens of this group. Calls come from the whole dose curve; as a rule, active = well fitted curve in the direction sought with a large enough effect; inconclusive = small, poorly fitted or top-dose-only effect, or another doubt; inactive = no such curve, though single readings can be large; an effect the other way counts as inactive or inconclusive. Potency is the fitted concentration of half-maximal effect.

SMILES	NPC1 prom act	Rab9 prom act	SMN2 splice enh	FLuc modulator	ELG1 genotox	p53 reactivator
COc1ccc(/C(C)=N/Nc2ccccc2Cl)c(O)c1	-0.2%	-0.4%	.	10.7µM*	?	7.7%
O=C1NC[C@@H](c2ccccc2)OC(=O)[C@H](Cc2ccc(F)cc2)C/C=C\C[C@@H]1CC(=O)N(CCO)Cc1ccccc1	.	.	.	.	-7.4%	-3.4%
Fc1ccc(-c2onc3ccc(C4OCCO4)cc23)cc1	6.2%	5.8%	-12.1%	8.49µM*	-5.4%	3.2%
CC(=O)c1cccc(NC(=O)c2cccc(N3C(=O)c4ccccc4C3=O)c2)c1	0.4%	1.6%	.	-15.1%	9.0%	3.4%
CCOc1ccc(C)cc1S(=O)(=O)n1cnc2ccccc21	-30.2%	-19.7%	.	-1.3%	5.3%	-39.3%
CC(C)(C)N1C(=O)c2ccc(C(=O)Nc3ccc(-c4nc5ccccc5[nH]4)cc3)cc2C1=O	0.7%	-0.5%	?	6.8%	11.7%	?
CCOC(=O)c1c(NC(=O)c2cc(C)oc2C)sc(C(=O)Nc2ccc(Cl)cc2)c1C	23.4%	29.0%	-2.0%	16.9µM*	14.5%	7.5%
COc1ccc(Nc2nnc(SCC3CCCCO3)s2)cc1 (stereo not given)	12.8%	22.5%	29.9%	?	4.5%	29.4%
CCOc1cc2c(C#N)c(N3CCCCC3)nc(N)c2c(N)n1	0.9%	?	-20.2%	15.1µM*	?	5.4%
Cc1cc(=O)[nH]c(N/N=C/c2c(C)nn(-c3ccccc3)c2Cl)n1	1.8%	1.1%	.	?	-3.6%	-2.5%
COc1ccc(-c2cc(OC(=O)c3ccc(F)cc3)c3c(C)oc(C)c3c(=O)c2)cc1OC	.	.	3.3%	-6.8%	.	.
CCN(CC)C(=O)Cn1cc(SCC(=O)Nc2cc(OC)ccc2OC)c2ccccc21	.	.	.	-13.2%	.	.
CC(C)N(Cc1ccccc1)C(=O)c1nc(-c2ccc(Cl)cc2)n2c1CCCCC2	.	.	.	-14.1%	.	.
CCCN(/C=N/c1sc2c(c1C#N)CCCCC2)CCC	25.8%	14.6%	6.8%	19µM*	1.4%	7.4%
Cc1nc2nc(-c3ccccc3)[nH]n2c(=O)c1C	23.9%	?	?	?	?	?
C/C(=C\C(=O)Nc1cc(C)on1)c1ccccc1	28.7%	26.6%	?	12µM*	14.2%	15.7%
O=C(CN1C(=O)NC2(CCCCC2)C1=O)N1CCN(S(=O)(=O)c2ccc(F)c(F)c2F)CC1	3.2%	-1.5%	.	-1.3%	2.7%	-0.4%
CCCC(=O)Nc1nnc(C2CCCO2)s1 (stereo not given)	-1.5%	-1.9%	.	-3.4%	-0.6%	8.1%
Cc1ccc(NC(=O)CSC2=NN3CCCC(=O)N=C3S2)cc1Cl	-1.5%	-9.6%	.	-2.2%	-2.5%	0.6%
O=C(Nc1ccccc1)Nc1ccc(Br)c(Cl)c1	?	18.1%	?	6.75µM*	-8.8%	?
CNC(=S)N(Cc1cc2cc(C)ccc2n2nnnc12)CC(C)(C)CN(C)C	-5.9%	-3.1%	.	2.6%	-2.2%	2.5%
CCn1c(NC(=O)c2ccccc2)nc2ccccc21	27.0%	?	.	16.9µM*	12.3%	16.1%
Cc1ccc(C(=O)Oc2oc(-c3ccco3)nc2C=Nc2ccc(Cl)cc2)cc1	1.78µM*	3.16µM*	14.1µM*	4.78µM*	?	?
CCCC(=O)Nc1ncnc2c1ncn2[C@@H]1O[C@H]2COP(=O)(O)O[C@@H]2[C@@H]1OC(=O)CCC	.	.	-4.3%[20.6 µM]	.	.	.
Cc1cc(NC(C)c2ccccc2)n2ncc(-c3ccccc3)c2n1 (stereo not given)	2.51µM*	3.98µM*	.	12µM*	?	?
SMILES	NPC1 prom act	Rab9 prom act	SMN2 splice enh	FLuc modulator	ELG1 genotox	p53 reactivator
Cc1ccc(Nc2nc(CSc3n[nH]c(N)n3)cs2)cc1	1.12µM*	2.24µM*	.	1.35µM*	?	23.4%
O=C(COc1ccccc1)Nc1nnc(-c2ccc3c(c2)CCCC3)o1	?	?	?	?	18.4µM*	14.9%
Cc1ccc(-n2c(=O)cc(N3CCN(c4ccccc4Cl)CC3)[nH]c2=O)cc1	.	.	.	-2.2%	.	.
CCCC1CCC(c2nc(-c3cccnc3)no2)CC1 (stereo not given)	24.4%	?	-2.7%	23.9µM*	14.5%	?
Cc1cc(NC(=O)CCSc2ccccc2)ccc1Br	13.9%	20.3%	?	23.9µM*	?	?
N#Cc1c[nH]n2c(NC3CCCC3)c(-c3cccc(Br)c3)nc12	.	.	.	-14.0%	.	.
Cc1cccnc1NC(=S)Nc1ncccc1C	1.26µM*	0.708µM*	.	13.5µM*	?	?
Cn1cccc1-c1cc(C(=O)N/N=C/c2ccc(F)cc2)[nH]n1	-0.3%	-5.5%	.	-11.9%	9.0%	2.3%
CC(C)CSc1ncnc2c1oc1nc3c(cc12)COC(C)(C)C3	13.6%	13.6%	?	?	13.3%	-0.8%
C/C(=N/NC(=O)c1ccco1)c1ccc(NC(=O)c2ccc(Br)o2)cc1	?	?	.	?	13.0%	12.0%
Cc1ccc2sc(-c3ccc(NC(=O)CCN4C(=O)c5ccccc5C4=O)cc3)nc2c1	0.501µM*	0.282µM*	0.398µM*	10.7µM*	4.61µM*	?
CN(C)c1ccc(C=NCC2COc3ccccc3O2)cc1 (stereo not given)	-5.2%	-3.8%	.	12µM*	3.5%	-0.6%
CCCNC(=O)C1CCC(Cn2c(=O)c3sccc3n(CC(=O)Nc3ccccc3C)c2=O)CC1 (stereo not given)	.	.	.	2.4%	.	.
CN1CCCC[C@@H]1CCN1CCCCC1	.	.	2.0%[9.22 µM]	.	.	.
O=C(O)CSc1cc(C(=O)c2ccccc2O)cn2c(=O)c3c4c(sc3nc12)CCCC4	1.3%	2.2%	.	4.26µM*	12.0%	7.9%
O=C(c1cc(COc2ccc3c(c2)CCCC3)on1)N1CCCC1	2.82µM*	3.98µM*	.	10.7µM*	18.3µM*	24.3%
CCN(c1ccc(OC)cc1)S(=O)(=O)c1nnc(NC(=O)c2ccco2)s1	-8.9%	-0.6%	.	2.4%	1.2%	3.6%
Cc1ccc(C(C(=O)NC2CCCCC2)N(Cc2ccco2)C(=O)C2COc3ccccc3O2)o1 (stereo not given)	0.8%	-3.6%	-0.4%	-0.3%	-11.1%	-2.0%
